The structures appear in SMILES notation. About 180 (7.5%) of roughly 2,400 compounds were called active. Many of the other results were omitted from the sample, so actives are more common in it than they were. Unmarked numbers belong to inactive results.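 Rule for the calls: active = readout below zero, meaning a drop past 3 SD under the dofetilide-free negative control mean; inactive = the rest.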

In the assay the target is Potassium voltage-gated channel subfamily KQT member 2 (Rattus norvegicus) (UniProt O88943). Briefly: rat KCNQ2 channel inhibition by compounds alone, confirmation, counter-screen for hERG block protector project, cell-based, CHO, FluxOR thallium flux (AID 1946). The note with it: CHO-KCNQ2 cells, FluxOR thallium flux fluorescence; at 10 µM; hits give low values; zero marks the 3-SD hit cutoff.
Potassium voltage-gated channel subfamily KQT member 2 (Rattus norvegicus), sequence (O88943 whole entry, looked up): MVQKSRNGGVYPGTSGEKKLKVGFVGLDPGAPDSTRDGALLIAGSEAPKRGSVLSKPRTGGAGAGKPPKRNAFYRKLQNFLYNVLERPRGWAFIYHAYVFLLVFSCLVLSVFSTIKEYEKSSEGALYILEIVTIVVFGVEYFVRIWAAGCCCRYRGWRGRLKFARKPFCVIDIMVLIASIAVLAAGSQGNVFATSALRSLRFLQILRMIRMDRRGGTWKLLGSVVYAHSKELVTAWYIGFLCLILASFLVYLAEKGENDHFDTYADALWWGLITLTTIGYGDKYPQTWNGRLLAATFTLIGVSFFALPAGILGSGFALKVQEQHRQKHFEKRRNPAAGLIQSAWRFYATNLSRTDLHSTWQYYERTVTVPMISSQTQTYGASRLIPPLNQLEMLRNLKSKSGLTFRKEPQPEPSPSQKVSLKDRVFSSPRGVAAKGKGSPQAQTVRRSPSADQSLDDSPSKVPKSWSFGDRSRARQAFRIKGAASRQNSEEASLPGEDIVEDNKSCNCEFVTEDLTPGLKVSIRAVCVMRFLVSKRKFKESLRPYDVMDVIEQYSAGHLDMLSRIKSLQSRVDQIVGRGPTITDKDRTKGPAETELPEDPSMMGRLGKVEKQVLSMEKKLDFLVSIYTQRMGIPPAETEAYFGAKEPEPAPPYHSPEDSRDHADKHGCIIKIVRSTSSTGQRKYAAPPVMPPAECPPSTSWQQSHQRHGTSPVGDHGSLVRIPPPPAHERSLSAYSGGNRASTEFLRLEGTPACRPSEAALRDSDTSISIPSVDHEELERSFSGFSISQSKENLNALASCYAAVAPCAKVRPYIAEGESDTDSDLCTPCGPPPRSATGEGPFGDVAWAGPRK
On to `CC(=O)CSc1ncnc2sc3c(c12)CCC(C)C3` (centres undefined), for which the activity change vs negative control was 111%.

As for `S=c1nc(C2CCCCC2)n(-c2ccccc2)[nH]1`, the activity change vs negative control was 72.6%.

Turning to `CC[C@@H](C(=O)[C@@H](C)[C@@H](O)[C@H](C)CCc1ccc(C)c(O)c1C(=O)O)[C@H]1O[C@](CC)([C@H]2CC[C@](O)(CC)[C@H](C)O2)C[C@@H]1C`, the activity change vs negative control is 169%.

On to `S=c1[nH]nc(-c2ccco2)n1/N=C/C(Cl)=C/c1ccccc1`, for which the activity change vs negative control was 10.3%.

As for `COc1ccc(/C=C/C(=O)NC(=S)NNC(=O)c2cccs2)cc1`, the activity change vs negative control was 6.5%.

For `COC(=O)Oc1ccc(/C=C/C(=O)OC(C)C)cc1OC(=O)OC`, the activity change vs negative control was 24.5%.

In the case of `CCN(CC)c1ccc(/C=c2\sc3nnc(-c4ccccc4Cl)n3c2=O)cc1`, the activity change vs negative control is -3.9% (active).

Regarding `Cc1ccc(NC(=O)CSc2nnc(C3CC3)n2CC2CCCO2)c(C)c1` (centres undefined), the activity change vs negative control was -4.1% (active).

In the case of `Oc1c(Cl)cc(Cl)cc1C=Nc1ccc(Br)cc1`, the activity change vs negative control was 60.6%.

With `CS(=O)(=O)N1CCC(C(=O)Nc2c(F)cccc2F)CC1`, the activity change vs negative control is 16.7%.

In the case of `NC(=O)c1nsc(C(=O)N(CC(=O)NCc2ccccc2)c2ccc(F)cc2)c1N`, the activity change vs negative control is -0.6% (active).

In the case of `Oc1c(Br)cc(Br)cc1C=Nc1ccc2[nH]ncc2c1`, the activity change vs negative control was 54.4%.

Take `O=c1ccn(Cc2ccc(F)cc2)c2ccnc(C(F)(F)F)c12`: the activity change vs negative control is -1.9% (active).

Regarding `CN(Cc1ccccc1)C(=S)NC(=O)c1cccs1`, the activity change vs negative control is 31.2%.

For `COc1ccccc1-n1cnc2sc(C)c(C)c2c1=O`, the activity change vs negative control was 11.8%.

For the compound `CSc1nc2sc3c(c2c(=S)[nH]1)CC(C)(C)OC3`, the activity change vs negative control is 95%.

For `CCc1cc2cc(C)cc(C)c2[nH]c1=S`, the activity change vs negative control was 29.9%.

On to `Cc1cccc(NC(=S)NC(=O)c2ccco2)c1C`, for which the activity change vs negative control is 77.7%.

As to `O=C(COc1ccc(Cl)cc1Cl)NC(=S)Nc1ccccc1C(=O)O`, the activity change vs negative control was 10.9%.

For the compound `CCOc1ccc(-c2c(=O)n(O)c3ccccc3[n+]2[O-])cc1`, the activity change vs negative control was 83.3%.

For the compound `CC1CC(C)CN(CCCNC(=O)Cc2c(C(=O)O)[nH]c3ccccc23)C1` (centres undefined), the activity change vs negative control was -0.3% (active).

For `c1ccc(-c2ccnc3nc(N4CCN(c5ccccc5)CC4)nn23)cc1`, the activity change vs negative control was -4.9% (active).

Turning to `CCOC(=O)C1=NN(C(=O)c2cccc(Br)c2)C(O)(C(C)(C)C)C1` (centres undefined), the activity change vs negative control is 111%.

Turning to `O=C(O)c1ccc(S(=O)(=O)/N=C2\C=C(Nc3ccccc3F)C(=O)c3ccccc32)cc1`, the activity change vs negative control was 31.7%.

Take `COc1ccc(Cn2c(O)cc(=O)[nH]c2=O)cc1`: the activity change vs negative control is 1.4%.

As for `COc1ccccc1C(=O)NNC(=O)C(=O)NCc1ccccc1`, the activity change vs negative control was 41.8%.

`CCOc1ccc(NC(=S)NC(=O)c2ccco2)cc1`: the activity change vs negative control was 37.5%.

Turning to `CCCOc1ccc(C2NC(=S)NC(c3ccccc3)=C2C(=O)Nc2ccc(C)cc2)cc1OC` (centres undefined), the activity change vs negative control was 15.3%.

With `O=C(N/N=C/c1ccc2cccc(OCc3ccccc3)c2n1)c1ccc(Br)cc1`, the activity change vs negative control is 12%.

The values above are taken from PubChem BioAssay AID1946 (Johns Hopkins Ion Channel Center, 2009).
